Pf growth 96h: Primary qHTS for delayed death inhibitors of the malarial parasite plastid, 96 hour incubation; Potency, µM (doses to about 28.7 µM), for inactives: at the highest dose activity change, negative = inhibition, most hits filed as inhibitors; actives 6.9% (n = 320,000); P. falciparum luciferase reporter growth, 96 h; note: % is set by controls: 0 for no effect and ±100 for the full control effect
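Infected RBCs, 2% Hct / 0.05% parasitemia final; luciferase-reporter P. falciparum; cpd 96 h, 37 C, 5% CO2; luciferase detection reagent; luminescence.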
AMA1 RON2 block: qHTS for Inhibitors of AMA1-RON; Towards Development of Antimalarial Drug Lead: Primary Screen. AlphaScreen AMA1-biotinylated RON2 peptide binding. actives 0.2% (n = 360,000). Plasmodium falciparum AMA1 (3D7) - RON2 peptide interaction. Potency, µM (series often up to 58.2 µM), for inactives: at the top dose activity change, negative = inhibition, hits mostly inhibitors. AID 720542, 2013;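 note: 0% = vehicle wells and -100% = peptide control; nearly all actives have a fitted effect of over 45% in size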
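AMA1 (3D7) with his tag at 25 nM final met compounds first, then biotinylated RON2 peptide at 25 nM; detection used donor plus acceptor beads, 10 µg/mL apiece, read by AlphaScreen after 30 min at room temperature.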
Pf growth 48h: Primary qHTS for delayed death inhibitors of the malarial parasite plastid, 48 hour incubation; Potency, µM (top dose mostly 28.7 µM), inactives show top-dose activity change, negative = inhibition, hits mostly inhibitors; P. falciparum luciferase growth in erythrocytes, 48 h; actives 5.9% (n = 310,000); note: % is set by controls: 0 for no effect and ±100 for the full control effect
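Here the parasites carry a stable luciferase gene and grow inside erythrocytes in Albumax-based RPMI medium with compound for one erythrocytic cycle. Activity is scored as loss of luminescent signal.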
Sm TGR block: qHTS Assay for the Inhibitors of Schistosoma Mansoni Peroxiredoxins; purified TGR, DTNB reduction, TNB absorbance 405 nm; Potency, µM (titrated, usually from 114 µM), inactives show at the top dose activity change, negative = inhibition, usual class: inhibitors; actives 3% (n = 360,000); note: % is set by controls: 0 for no effect and ±100 for the full control effect; nearly all actives have a fitted effect of over 60% in size
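First, TGR (20 nM dispensed) and NADPH were mixed with compound. Second, a 15 min room-temperature incubation followed. Third, further NADPH and then DTNB were added to start the reaction. Finally, TNB absorbance was monitored kinetically.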
NS1 function inh: qHTS Assay for Inhibitors of Influenza NS1 Protein Function. AID 2326, 2010. actives 0.4% (n = 270,000). Potency, µM (titrated, usually from 46.1 µM), for the others: top-dose activity, positive = more growth; calls by dose curve; note: actives are rising curves; nearly all actives have a fitted effect of over 50% in size
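A cell-based growth assay was used: compounds that relieve NS1-induced slow growth of budding yeast raise OD600. Assay medium was yeast nitrogen base with ammonium sulphate and -URA supplement, pH 6.0, with 2% galactose.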
* marks the source's active call; other numbers are inactive results; ? = inconclusive; · = no result shown. This is a sample that favours compounds with a hit; in the whole collection about 11% have one here. Unless noted, calls come from the whole dose curve; as a rule, active = well fitted curve in the direction sought with a large enough effect; inconclusive = small, poorly fitted or top-dose-only effect, or another doubt; inactive = no such curve, though single readings can be large; an effect the other way counts as inactive or inconclusive. Potency is the fitted concentration of half-maximal effect.

SMILES | Pf growth 96h | AMA1 RON2 block | Pf growth 48h | Sm TGR block | NS1 function inh
COc1cccc(NC(=O)c2oc3ccc(S(=O)(=O)N4CCC5(CC4)OCCO5)cc3c2C)c1 | · | · | · | 7% | ·
CCCNC(=O)NNC(=O)c1cc(-c2ccc3c(c2)OCO3)nc2ccccc12 | -14% | 52% | ? | -20% | 20%
CC(=O)Nc1cc2c(cc1NC(=O)Cn1nc(-c3ccc4c(c3)OCCO4)ccc1=O)OCCO2 | 9.3µM* | 4% | · | -18% | 19%
Cc1cc(C)cc(NC(=O)CCN2C(=O)c3ccccc3Sc3ncccc32)c1 | · | · | · | 40µM* | ·
O=C(NCc1ccco1)c1cccc(NC(=O)c2ccco2)c1 | · | 12% | 14% | 45µM* | -6%
COc1cc(-c2nnc(NC(=O)CCS(=O)(=O)c3ccccc3)o2)cc(OC)c1OC | -5% | 53% | -6% | 28µM* | ·
CCOC(=O)N1CCN(c2cc(NCCC(=O)O)c3c4c(onc24)-c2ccccc2C3=O)CC1 | -5% | ? | 8.3µM* | ? | -8%
O=C(CCSc1ccc(Cl)cc1)Nc1cccnc1 | 5% | -2% | 15% | · | 4%
CC(C)c1ccc(NC(=O)C2C3C=CC4(O3)C2C(=O)N(CCCN2CCOCC2)C4C(=O)NC2CCCCC2)cc1 (stereo unspecified) | 15% | -8% | -17% | 2% | -13%
CSc1ccccc1NC(=O)CN(C)C(=O)c1ccc2c(c1)OCCO2 | 48% | 3% | 28% | 0% | 1%
COc1cc(/C=C/CN2CCC(Oc3ccc(C(=O)N4CCCC4)cc3)CC2)ccc1O | ? | -11% | ? | 18µM* | 32%
COc1ccc(CNC(=O)C2Cc3c(-c4cccc(F)c4)ccnc3O2)cc1OC (stereo unspecified) | · | -22% | · | · | ·
CCCN1C(=O)/C(=C2\SC(N3CCCCC3)=NC2=O)c2ccccc21 | ? | ? | ? | 5% | -103%
NC(=O)C1CCN(c2nc(-c3cccc([N+](=O)[O-])c3)cs2)CC1 | -19% | · | ? | · | ·
O=C(NNC(=O)c1cc(Br)c(Br)s1)c1ccncc1 | 49% | 52% | 11% | -1% | ·
CCCCN1C2=NCCCN2c2ccccc21 | 10µM* | 0% | ? | -2% | -2%
COc1ccc(S(=O)(=O)NC2CCCCC2)cc1F | 32% | 0% | 6% | -7% | -67%
COc1cc(OC)c(C2CC(=O)N3CN(c4ccccc4)CSC3=C2C#N)cc1OC (stereo unspecified) | ? | 17% | 37% | 10µM* | -85%
COc1cc2ncnc(NCc3cccc(Cl)c3)c2cc1OC | ? | -6% | ? | -11% | ?
O=c1nccc(Nc2ccccc2)[nH]1 | 28% | 0% | 110% | 5% | 3%
O=C(COC(=O)c1ccco1)NCc1ccc2c(c1)OCO2 | 1% | -1% | 4% | 4% | 1%
COc1ccc2c(c1)[C@H]1[C@H](CO2)[C@H](c2ccccc2)[C@]2(C)C(=O)Nc3cc(Cl)ccc3C(=O)N12 | 1.9µM* | -26% | 5.2µM* | -7% | ·
CC(C)C[C@@]12C(=O)N(c3cccc(Br)c3)C(=O)N1[C@H](c1ccc(F)cc1)[C@@H]1C(=O)N(C3CCCCC3)C(=O)[C@@H]12 | ? | -10% | 1.9µM* | 5% | ·
CCOc1ccc(CCNC(=O)CCSCc2cccc(Cl)c2)cc1OCC | · | · | · | -1% | ·
COc1ccc(CCN2C(=O)c3[nH]nc(-c4ccccc4O)c3C2c2ccccc2)cc1OC (stereo unspecified) | 8.3µM* | 24% | 9.3µM* | 6% | -19%
CC(C)(C)NCCOCCOc1ccccc1-c1ccccc1 | 3.7µM* | -1% | ? | 6% | 5%
Cc1ccc(S(=O)(=O)N2[C@@H](c3cccc(Cl)c3)C(C(=O)O)=CC[C@H]2c2ccc(C(C)C)cc2)cc1 | 57% | 13% | -25% | -15% | ·
Cc1c(NC(=O)OC(C)C)sc(=S)n1C | 2% | 0% | 8% | 35µM* | 13%
